# According to PubChem BioAssay (NCI):
# This is part of a sample that, as a whole, favours compounds with a hit. Of some 79,000 tested, about 15% had one in any assay. A number with no mark means an inactive call. The source made the active and inactive calls. No stated cut-off is given here; in the data, active means growth inhibition above about 70%; inactive means the rest.
# Assays:
# [1] = NCI Yeast Anticancer Drug Screen. Data for the rad52 strain (AID 147);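 further: 0% = growth of vehicle-treated control cultures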; conditions: S. cerevisiae rad52 mutant growth inhibition, stronger effect = higher value
# Summary of the method: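 Growth of repair-deficient yeast cells was compared between compound-treated and vehicle-treated cultures to give percent inhibition.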
# [2] = NCI Yeast Anticancer Drug Screen. Data for the wt1 strain (AID 149);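 further: 0% = growth of vehicle-treated wt1 cultures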; conditions: S. cerevisiae wt1 strain (SPY 50644) growth inhibition, stronger effect = higher value
# Summary of the method: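 Yeast wt1 strain exposed to compounds; growth inhibition measured relative to vehicle-treated controls.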
# [3] = NCI Yeast Anticancer Drug Screen. Data for the rad50EPP+ strain (AID 151);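 further: 0% = growth of vehicle-treated control cultures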; conditions: S. cerevisiae rad50 mutant strain, stronger effect = higher value
# Summary of the method: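 Measured: growth inhibition of rad50EPP+ yeast. Reference: vehicle-treated controls. Screen uses strains with defined genetic alterations in DNA damage repair or cell cycle control.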
# [4] = NCI Yeast Anticancer Drug Screen. Data for the mgt1 strain (AID 153); conditions: S. cerevisiae mgt1 mutant growth inhibition, stronger effect = higher value
# Summary of the method: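 Compounds were applied to mgt1 mutant yeast, and growth was then compared against vehicle-treated control cultures to give percent inhibition.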
# [5] = NCI Yeast Anticancer Drug Screen. Data for the rad50 strain (AID 155);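 further: 0% = growth of vehicle-only cultures of the same strain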; conditions: S. cerevisiae rad50 strain growth inhibition, stronger effect = higher value
# Summary of the method: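 Yeast carrying a defined DNA repair defect were exposed to test compounds, and growth was compared with vehicle-treated controls to give percent inhibition.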
# [6] = NCI Yeast Anticancer Drug Screen. Data for the mec2-1 strain (AID 157); conditions: S. cerevisiae mec2-1 strain, stronger effect = higher value
# Summary of the method: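 Compounds were applied to mec2-1 yeast cells. Their growth was then compared with that of vehicle-treated cultures to give growth inhibition.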
# [7] = NCI Yeast Anticancer Drug Screen. Data for the rad14 strain (AID 159);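 further: 0% = growth of vehicle-treated control cultures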; conditions: S. cerevisiae rad14 strain growth inhibition, stronger effect = higher value
# Summary of the method: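 Yeast cells carrying a defined DNA-repair defect were exposed to compounds, and growth inhibition was calculated relative to vehicle-treated control cultures.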
# [8] = NCI Yeast Anticancer Drug Screen. Data for the sgs1 mgt1 strain (AID 161);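 further: 0% = growth of cultures given vehicle only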; conditions: S. cerevisiae sgs1 mgt1 strain, stronger effect = higher value
# Summary of the method: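 Percent growth inhibition was derived by comparing compound-exposed mutant yeast with vehicle-exposed cultures. The strain carries alterations in DNA damage repair.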
# [9] = NCI Yeast Anticancer Drug Screen. Data for the cln2 rad14 strain (AID 165);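 further: 0% = growth equal to vehicle treated cultures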; conditions: S. cerevisiae cln2 rad14 strain, stronger effect = higher value
# Summary of the method: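 Strain: cln2 rad14 yeast, altered in cell cycle control and DNA damage repair. Read-out: growth inhibition vs vehicle.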
# [10] = NCI Yeast Anticancer Drug Screen. Data for the bub3 strain (AID 167); conditions: S. cerevisiae bub3 mutant strain, stronger effect = higher value
# Summary of the method: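 Compounds were applied to a genetically altered yeast strain carrying a cell-cycle control defect. Growth inhibition was scored against vehicle-treated controls.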
# [11] = NCI Yeast Anticancer Drug Screen. Data for the wt2 strain (AID 169);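 further: 0% = growth of vehicle-treated yeast cultures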; conditions: S. cerevisiae wt2 strain growth inhibition, stronger effect = higher value
# Summary of the method: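 Growth of compound-treated yeast is measured and expressed as inhibition relative to vehicle-only controls.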
# [12] = NCI Yeast Anticancer Drug Screen. Data for the mlh1 strain (AID 171);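 further: 0% = growth of vehicle-treated control cultures of the same strain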; conditions: S. cerevisiae mlh1 strain growth inhibition, stronger effect = higher value
# Summary of the method: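 Test agents were incubated with yeast bearing a defined DNA damage repair or cell cycle control alteration; values are growth inhibition normalised to vehicle-treated cultures.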
# [13] = NCI Yeast Anticancer Drug Screen. Data for the sgs1 strain (AID 173);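 further: 0% = growth of vehicle-only control cultures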; conditions: S. cerevisiae sgs1 mutant, stronger effect = higher value
# Summary of the method: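 Strain with an altered DNA repair or cell cycle pathway exposed to compound. Growth then measured. Value = inhibition versus vehicle control.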
# [14] = NCI Yeast Anticancer Drug Screen. Data for the mlh1 rad18 strain (AID 175); conditions: S. cerevisiae mlh1 rad18 strain growth inhibition, stronger effect = higher value
# Summary of the method: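 A repair-deficient yeast strain is exposed to test compound, and growth is scored relative to vehicle-treated controls.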
# [15] = NCI Yeast Anticancer Drug Screen. Data for the rad18 strain (AID 177); conditions: S. cerevisiae rad18 mutant growth inhibition, stronger effect = higher value
# Summary of the method: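 DNA-repair-defective yeast; compound treatment; growth inhibition scored against vehicle.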
# [16] = at 5.0 µM (retest, dose inferred, filed as 0.5)
# [17] = at 50.0 µM (retest, dose inferred, filed as 5.0)
compound,measurement,setting,value
COc1ccc(-c2cn(-c3ccc(I)cc3)c3ncnc(N)c23)cc1,growth inhibition,[1]; at 1.2 µM,-2%
same,growth inhibition,[1]; at 3.7 µM,-5%
same,growth inhibition,[1]; at 11.0 µM,-9%
same,growth inhibition,[1]; at 33.0 µM,-7%
same,growth inhibition,[1]; at 100.0 µM,-8%
same,growth inhibition,[2]; at 1.2 µM,-4%
same,growth inhibition,[2]; at 3.7 µM,-4%
same,growth inhibition,[2]; at 11.0 µM,-10%
same,growth inhibition,[2]; at 33.0 µM,-11%
same,growth inhibition,[2]; at 100.0 µM,-2%
same,growth inhibition,[3]; at 1.2 µM,-2%
same,growth inhibition,[3]; at 3.7 µM,1%
same,growth inhibition,[3]; at 11.0 µM,6%
same,growth inhibition,[3]; at 33.0 µM,8%
same,growth inhibition,[3]; at 100.0 µM,6%
same,growth inhibition,[4]; at 1.2 µM,-6%
same,growth inhibition,[4]; at 3.7 µM,-8%
same,growth inhibition,[4]; at 11.0 µM,-11%
same,growth inhibition,[4]; at 33.0 µM,2%
same,growth inhibition,[4]; at 100.0 µM,17%
same,growth inhibition,[5]; at 1.2 µM,-2%
same,growth inhibition,[5]; at 3.7 µM,-2%
same,growth inhibition,[5]; [16],4%
same,growth inhibition,[5]; at 11.0 µM,-2%
same,growth inhibition,[5]; at 33.0 µM,1%
same,growth inhibition,[5]; [17],69%
same,growth inhibition,[5]; at 50.0 µM,14.8%
same,growth inhibition,[5]; at 100.0 µM,-10%
same,growth inhibition,[6]; at 1.2 µM,-4%
same,growth inhibition,[6]; at 3.7 µM,-4%
same,growth inhibition,[6]; [16],-6%
same,growth inhibition,[6]; at 11.0 µM,-5%
same,growth inhibition,[6]; at 33.0 µM,0%
same,growth inhibition,[6]; [17],78% (active)
same,growth inhibition,[6]; at 50.0 µM,1.7%
same,growth inhibition,[6]; at 100.0 µM,1%
same,growth inhibition,[7]; at 1.2 µM,-5%
same,growth inhibition,[7]; at 3.7 µM,-8%
same,growth inhibition,[7]; at 11.0 µM,-12%
same,growth inhibition,[7]; at 33.0 µM,-8%
same,growth inhibition,[7]; at 100.0 µM,-1%
same,growth inhibition,[8]; [16],39%
same,growth inhibition,[8]; [17],82% (active)
same,growth inhibition,[8]; at 50.0 µM,-11.2%
same,growth inhibition,[9]; [16],4%
same,growth inhibition,[9]; [17],65%
same,growth inhibition,[9]; at 50.0 µM,-0.5%
same,growth inhibition,[10]; at 1.2 µM,-2%
same,growth inhibition,[10]; at 3.7 µM,-2%
same,growth inhibition,[10]; [16],12%
same,growth inhibition,[10]; at 11.0 µM,-3%
same,growth inhibition,[10]; at 33.0 µM,0%
same,growth inhibition,[10]; [17],72% (active)
same,growth inhibition,[10]; at 50.0 µM,13.2%
same,growth inhibition,[10]; at 100.0 µM,0%
same,growth inhibition,[11]; at 1.2 µM,-4%
same,growth inhibition,[11]; at 3.7 µM,-8%
same,growth inhibition,[11]; at 11.0 µM,-10%
same,growth inhibition,[11]; at 33.0 µM,-8%
same,growth inhibition,[11]; at 100.0 µM,-8%
same,growth inhibition,[12]; at 1.2 µM,-2%
same,growth inhibition,[12]; at 3.7 µM,-5%
same,growth inhibition,[12]; at 11.0 µM,-5%
same,growth inhibition,[12]; at 33.0 µM,10%
same,growth inhibition,[12]; at 100.0 µM,9%
same,growth inhibition,[13]; at 1.2 µM,-4%
same,growth inhibition,[13]; at 3.7 µM,-5%
same,growth inhibition,[13]; at 11.0 µM,-3%
same,growth inhibition,[13]; at 33.0 µM,26%
same,growth inhibition,[13]; at 100.0 µM,29%
same,growth inhibition,[14]; [16],4%
same,growth inhibition,[14]; [17],-17%
same,growth inhibition,[14]; at 50.0 µM,14.2%
same,growth inhibition,[15]; at 1.2 µM,-5%
same,growth inhibition,[15]; at 3.7 µM,-9%
same,growth inhibition,[15]; at 11.0 µM,-10%
same,growth inhibition,[15]; at 33.0 µM,-4%
same,growth inhibition,[15]; at 100.0 µM,0%
